An excerpt weighted towards active compounds, which were near 2.2% of everything screened.
APP transl inh – inhibitors of APP translation via 5'UTR reporter, primary screen, APP 5'UTR luciferase, SH-SY5Y cells. SH-SY5Y APP 5'UTR-luciferase reporter, luminescence. inhibition, % at 2 µM. hit rate 0.82% among 190,000. AID 1285, 2008;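 active = inhibition above a set limit, derived from the sample mean plus 3 SD, cut at about 45% in these data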
BaF3 tox – parental Ba/F3 cell viability inhibition, counter-screen for JAK2V617F inhibitor project, murine pro-B, CellTiter-Glo luminescence | CellTiter-Glo ATP luminescence | inhibition, % at 5.6 µM | hit rate 1.1% among 220,000 | AID 1486, 2009;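 active = inhibition above a per-campaign cutoff, the mean inhibition of all tested compounds plus 3 SD, cut at about 27% in these data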;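 also: 0% = DMSO wells and 100% = JAK Inhibitor I control wells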
Ba/F3 V617F tox – reduced viability of JAK2V617F-dependent Ba/F3 cells, primary screen, JAK2V617F inhibitor project, cell-based, Ba/F3 EpoR-JAK2V617F, luminescence; ATP luminescence; inhibition, % at 5.6 µM; hit rate 1.1% among 220,000;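 active = inhibition above the campaign mean plus 3 SD over all tested compounds, cut at about 24% in these data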;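 also: cytokine-independent growth of Ba/F3 cells driven by EpoR plus mutant JAK2; 0% = DMSO-treated cells and 100% = JAK inhibitor I control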
aSyn UTR inh – MLPCN primary screen, SNCA 5' untranslated region; alpha-synuclein 5'UTR reporter, inhibitor activity; inhibition, % (tested at 7.5 µM); hit rate 0.82% among 300,000; in the data active = inhibition above about 60%;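 also: H4 neuroglioblastoma cells stably carrying SNCA 5'UTR luciferase fusion; 0% = DMSO wells and 100% = positive control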
IEC-6 cytotox – cytotoxicity in IEC-6 intestinal epithelial cells, primary screen, cytotoxicity control for KLF5 inhibitor project, cell-based, luminescence; IEC-6 cytotoxicity, luminescence viability; inhibition, % at 5 µM; hit rate 0.78% among 290,000; AID 1825, 2009; in the data active = inhibition above about 22%;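 also: 0% = plate median of test compound wells and 100% = cytotoxic reference compound wells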
KLF5 inhibitor – KLF5 expression inhibitors, primary screen, DLD-1 cells, luminescence; hit rate 0.23% among 290,000; inhibition, % at 5 µM; DLD-1 KLF5 promoter-luciferase reporter;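 active = inhibition above a per-plate limit of that plate's mean compound inhibition plus 3 SD, cut at about 60% in these data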;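 also: 0% = DMSO wells and 100% = LY294002 at 200 µM; higher means less KLF5 promoter-driven luciferase light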
Starred values were filed as active, the others as inactive; . = no result shown.

SMILES	APP transl inh	BaF3 tox	Ba/F3 V617F tox	aSyn UTR inh	IEC-6 cytotox	KLF5 inhibitor
COc1ccc(CN=C(N)N=C(N)N)cc1Cl	-15	22	4	-2	0	-21
Cc1ccccc1CC1(CO)CCCN(Cc2c(C)nn(C)c2Cl)C1 (configuration not stated)	9	80*	0	-14	10	-11
O=C(COC(=O)c1ccc(O)cc1)NCC1CCCO1 (configuration not stated)	8	9	0	-19	-2	1
Nc1ccc(C(=O)N/N=C/c2cn(Cc3ccc(F)cc3)c3ccccc23)cc1	.	.	.	64*	13	-42
COc1ccc(CNC(=O)COC(=O)CCOc2ccccc2)cc1	-10	5	2	7	0	-37
O=C(Nc1ccc(C(=O)OC2CCCCC2)cc1)c1ccncc1	.	.	.	22	21	-32
Cc1ccc(S(=O)(=O)N2CCCOC2CNC(=O)C(=O)NCc2cccs2)cc1 (configuration not stated)	9	1	-3	13	-2	18
COc1cc(C(=O)Oc2ccccc2/C=N/NC(=O)c2ccc(Cl)cc2)cc(OC)c1OC	40	9	-2	57	10	-19
CN(C)CCN(C(=O)/C=C/c1cccs1)c1nc2c(F)cc(F)cc2s1	8	7	2	96*	-2	14
CCn1ncc(Br)c1C(=O)Nc1ccc(F)c([N+](=O)[O-])c1	3	3	-2	14	25*	-16
Nc1ccc2oc(-c3cccc4ccccc34)nc2c1	49*	6	0	71*	10	-16
COc1cc([C@@H]2c3cc4c(cc3[C@@H](O[C@@H]3O[C@@H]5CO[C@@H](C)O[C@H]5[C@H](O)[C@H]3O)[C@H]3COC(=O)[C@H]23)OCO4)cc(OC)c1O	.	.	.	39	.	.
CCCCCCCCCCOC(=O)Cn1c(COc2cccc(C)c2)[n+](C)c2ccccc21	.	.	.	65*	8	-17
CCOc1ccc(/C=N/NC(=O)c2cc3c(OC)cc(OC)c(OC)c3[nH]2)cc1	.	.	.	-78	7	-5
COc1ccc(C(=O)NN=C2CCCC2)cc1OC	.	.	.	-17	8	-32
CCOC(=O)c1[nH]c(C)c(C(=O)OCC(=O)N2CCc3ccccc32)c1C	46*	5	1	33	0	-14
CS(=O)(=O)c1nc(-c2ccccc2)cc(C(F)(F)F)n1	62*	7	1	-111	7	-19
COC(=O)c1cn(C(=O)c2ccc(C)cc2C)c2ccccc12	54*	9	5	-29	6	1
Cc1ccc(-c2nc3cc(N)ccc3o2)c(C)c1	-42	4	-1	20	-6	-103
CC(C)C(C(=O)Nc1ccc(N2CCOCC2)cc1)N1C(=O)c2ccccc2C1=O (configuration not stated)	6	60*	-2	-1	5	-13
COC(=O)[C@H](Cc1ccccc1)NC(=O)C1CCN(C(=O)[C@H](C)NS(=O)(=O)c2ccc(C)cc2)CC1	.	.	.	5	-5	-27
Cc1ccc(Oc2ccc(S(=O)(=O)N3CCOCC3)cc2C(N)=O)c(-n2nc3ccccc3n2)c1	46*	1	-2	-3	2	-14
O=C(Nc1ccc(F)cc1)Nc1ccc(N2CCCC2)c(S(=O)(=O)Nc2ccccc2Cl)c1	9	1	-5	11	5	10
CCN1CCN(Cc2ccc(NC(=O)c3cc(NC(=O)c4cncc(-c5cccs5)c4)cc(OC)c3)cc2C(F)(F)F)CC1	.	.	.	109*	-2	-24
Cc1n[nH]c(=O)nc1NC1CCCCC1	60*	2	-1	11	0	1
SMILES	APP transl inh	BaF3 tox	Ba/F3 V617F tox	aSyn UTR inh	IEC-6 cytotox	KLF5 inhibitor
COc1ccc(N2C(=O)CCC(C(=O)N3CCC(C(N)=O)CC3)C2c2ccc(F)cc2)cc1 (configuration not stated)	-5	69*	2	-6	3	-13
CCOc1nc2ccccc2cc1C=O	57*	6	1	-9	-4	-19
C=CCNC(=O)c1onc(CSc2ccccn2)c1C(=O)NCC=C	.	.	.	-2	.	.
CC1CCC(C(C)C)C(OC(=O)C[n+]2cc(-c3ccc(Cl)cc3)n3c2CCCCC3)C1 (configuration not stated)	-19	73*	101*	-12	5	21
O=C(Nc1nc2ccccc2[nH]1)c1ccccc1OC(F)F	.	.	.	1	11	-76
CC1=C/C(=N\OS(=O)(=O)c2ccccc2)C(C(C)C)=CC1=O	96*	78*	86*	.	-4	11
COc1cccc2sc3ccc(C#CC4(O)CCCCC4)cc3c(=O)c12	.	.	.	-191	1	-116
COc1nnc(-c2ccc(N3CCCCC3)c(NC(C)=O)c2)c2ccccc12	6	2	-4	25	2	5
CC(C)(C)SCCNS(=O)(=O)c1ccc2ccccc2c1	10	0	-2	1	0	-3
Cc1ccc(C(C)C)c(OCc2nn(CC(=O)c3ccc(OC(F)F)cc3)c3[n+]2CCCCC3)c1	9	30*	49*	46	-1	4
Cc1ccc(S(=O)(=O)CC2CSc3nc4ccccc4n32)cc1 (configuration not stated)	.	72*	58*	-13	10	42
CC1=C(C(=O)Nc2ccccc2)C(c2cccs2)NC(=O)N1 (configuration not stated)	4	3	5	19	5	-30
O=c1oc2ccccc2c(Nc2cccc3ccccc23)c1[N+](=O)[O-]	1	6	0	18	10	20
Cc1c(CCOC(=O)CC23CC4CC(CC(C4)C2)C3)sc[n+]1Cc1ccccc1	-10	41*	29*	8	0	-37
Cc1ccc(/C=N\NC(=O)CCc2n[nH]c(=O)[nH]c2=O)o1	4	0	-2	9	-8	-3
CCC1(C)Cc2c(c(=O)n(-c3ccccc3)c3ncnc(N)c23)CO1 (configuration not stated)	-16	5	3	23	4	-12
CCc1ccc(NC(=S)N(CCCN2CCN(C)CC2)Cc2cccs2)cc1	-14	11	3	0	-1	-22
COc1ccc(C2=NCN(c3ccc(C)cc3)C(=S)N2)cc1	-54	5	-1	-138	6	-121
Cc1cc(C)c2c(c1)/C(=N\N=c1\sc3ccccc3n1C)C(=O)N2	.	39*	1	-107	1	-17
O=C(Nc1nnc(-c2ccc(Cl)cc2)o1)C1CCCCC1	.	.	.	-80	.	.
CCc1c(C)nc(Nc2nc(C)c3ccc(OC)cc3n2)[nH]c1=O	3	2	-4	-52	5	-25
Cc1ccc(C)n1-c1ccc(C(=O)NN)s1	1	0	-4	-31	-7	-11
COc1ccc(C(=O)C(CCCCC(CN(C)C)C(=O)c2ccc(OC)cc2)CN(C)C)cc1 (configuration not stated)	-21	8	2	-7	5	-25
CC(C)Oc1ccc(CN2CCC(n3nccc3NC(=O)CCc3ccccc3)CC2)cc1	.	.	.	7	-1	-1
